Bioassay records as filed in PubChem.
ABCB6 inh 2 = blocks the human ABCB6 transporter. 360,000 compounds, 0.19% hits. AID 602162. K562-ABCB6 porphyrin accumulation, flow cytometry, 1 h; active compounds read low. fluorescence ratio to DMSO, % at 10 µM. Q9NP58;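 active = fluorescence ratio to DMSO below 75%, the collection mean minus 3 SD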;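 note: signal is porphyrin accumulated inside mitochondria; 100% equals median channel fluorescence of DMSO control wells; lower ratio means ABCB6 inhibition with less porphyrin fluorescence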
Target sequence (Q9NP58 whole entry, looked up): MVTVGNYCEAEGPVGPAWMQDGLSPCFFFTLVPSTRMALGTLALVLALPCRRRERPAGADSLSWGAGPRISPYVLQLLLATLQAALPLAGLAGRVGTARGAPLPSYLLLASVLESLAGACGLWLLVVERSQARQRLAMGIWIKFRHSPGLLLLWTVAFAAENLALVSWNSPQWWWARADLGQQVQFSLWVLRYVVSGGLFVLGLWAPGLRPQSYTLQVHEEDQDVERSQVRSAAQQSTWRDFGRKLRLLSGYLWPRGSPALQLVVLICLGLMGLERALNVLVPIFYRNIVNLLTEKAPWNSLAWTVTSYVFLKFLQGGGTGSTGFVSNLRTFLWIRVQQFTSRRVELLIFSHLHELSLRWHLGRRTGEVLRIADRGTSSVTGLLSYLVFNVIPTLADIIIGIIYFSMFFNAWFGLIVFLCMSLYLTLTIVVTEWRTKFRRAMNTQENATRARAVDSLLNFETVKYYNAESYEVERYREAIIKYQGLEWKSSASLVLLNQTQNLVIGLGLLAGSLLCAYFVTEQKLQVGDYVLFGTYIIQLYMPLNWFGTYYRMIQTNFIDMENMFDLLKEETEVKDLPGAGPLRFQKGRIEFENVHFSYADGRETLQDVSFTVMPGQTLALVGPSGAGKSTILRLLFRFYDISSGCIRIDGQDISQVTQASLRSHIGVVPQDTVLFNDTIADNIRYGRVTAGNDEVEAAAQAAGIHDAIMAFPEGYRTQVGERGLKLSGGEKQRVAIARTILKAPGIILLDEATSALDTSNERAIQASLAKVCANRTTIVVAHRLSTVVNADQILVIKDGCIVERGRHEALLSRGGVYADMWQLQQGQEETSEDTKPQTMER
VLA-4 inh = inhibition in a human VLA-4 binding assay | P13612 | VLA-4 expressing cells, ligand binding flow cytometry | inhibition, % (about 7 µM as worked out from the volumes in the protocol) | 330,000 compounds, 0.2% hits | AID 2557; in the data active = inhibition above about 50%
Granule exo inh = lytic granule exocytosis inhibition | TALL-104 LAMP-1 surface exposure, flow cytometry; cells stimulated with thapsigargin and PMA | inhibition, % at 10 µM | 360,000 compounds, 0.66% hits;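 active = inhibition above about 55%, limit read from the data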
NR1D1 modulator = Rev-erb alpha (human) modulation; P20393; Rev-erbα–FITC-DNA binding, fluorescence polarization, 90 min; activity, % at 10 µM; 370,000 compounds, 0.79% hits;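 active = activity above about 14%, limit read from the data; passing the limit was not always enough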;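 note: 0% = DMSO wells with 35 nM protein and 100% = DMSO wells with 750 nM protein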
PG9 Ab binder = small molecules binding HIV-1 gp120 antibody PG9. TR-FRET gp120-PG9 antibody binding. inhibition, % at 6.7 µM. 360,000 compounds, 0.43% hits. AID 624416; in the data active = inhibition above about 8.5%
ABCB6 blocker 1 = inhibitors of human ABC transporter ABCB6; shares compounds with ABCB6 inh 2; K562-ABCB6 porphyrin accumulation, flow cytometry, 1 h; active compounds read low; ratio response (% of DMSO), % at 10 µM; 700 tested, under 10 active; AID 602430;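 active = repeat-averaged ratio response below 75% of DMSO, the collection mean minus 3 SD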;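 note: median porphyrin fluorescence at 575 nm with 488 nm excitation from mitochondria; lower ratio means less porphyrin signal so ABCB6 inhibition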
PG9 binder conf = confirmation of small molecules binding HIV-1 gp120 antibody PG9 | 1,500 compounds, 90% hits | AID 651571 | shares compounds with PG9 Ab binder | TR-FRET PG9 antibody binding, biochemical | inhibition, % at 6.7 µM; in the data active = inhibition above about 9%
PGV04 counter = PGV04 control antibody binding, counter-screen; shares compounds with PG9 Ab binder; TR-FRET PGV04 antibody-gp120 binding, biochemical; inhibition, % at 6.7 µM; 1,500 compounds, 95% hits; in the data active = inhibition above about 9.5%
PG9 binder DR = small molecules binding HIV-1 gp120 antibody PG9. 95 tested, under 10 active. TR-FRET PG9 antibody-gp120 binding inhibition. IC50, µM. shares compounds with PG9 Ab binder; in the data active = IC50 below about 10 µM
PGV04 DR counter = binds control antibody PGV04 in PG9 counter-screen; shares compounds with PG9 Ab binder; TR-FRET binding to control antibody PGV04; IC50, µM; 95 compounds, 20% hits; AID 651937
PG126 DR counter = counter-screen for PG9 binders: binding to control antibody PG126 | IC50, µM | 95 compounds, 20% hits | shares compounds with PG9 Ab binder | TR-FRET binding to antibody PG126, counterscreen
Granule exo CP1 = lytic granule exocytosis inhibition; shares compounds with Granule exo inh; TALL-104 cells, LAMP-1 externalization, flow cytometry; stimulated with PMA plus thapsigargin; 1,500 compounds, 11% hits; inhibition, % at 10 µM; AID 651954; in the data active = inhibition above about 60%;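 note: 0% = stimulated vehicle wells and 100% = unstimulated wells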
NR1D1 mod conf = Rev-erb alpha (human) modulation, hit confirmation; 3,000 compounds, 61% hits; activation, % at 25 µM; Rev-erb alpha FITC-DNA binding, fluorescence polarization, 90 min; shares compounds with NR1D1 modulator;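 active = activation at or above a set limit, or at least 3 SD above the negative control mean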;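 note: 0% = 35 nM protein with DMSO and 100% = 750 nM protein high control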
Numbers without * were called inactive; i = inactive; · = not tested or not shown. Shown are actives, neighbours in structure and some others; about 2% of the full set was active somewhere. Cut-off read from the data, not from the text of the source, unless noted: active = IC50 below about 9 µM; inactive = the rest.

SMILES	ABCB6 inh 2	VLA-4 inh	Granule exo inh	NR1D1 modulator	PG9 Ab binder	ABCB6 blocker 1	others
COc1ccccc1C1CCN(Cc2cccc3ccccc23)CC1	68*	-1	60*	-6	-2	99	Granule exo CP1=-3
CC(=O)c1cccc(NC(=O)CCc2nnc3ccc(N4CCN(C)CC4)nn23)c1	101	20	-4	-3	1	·
COc1ccc(NC(=O)COC(=O)CCCC2=NS(=O)(=O)c3ccccc3N2)cc1	102	5	1	0	1	100
O=c1[nH]cnc2c1sc1nc3c(c(-c4ccc(Cl)cc4)c12)CCC3	103	2	10	39*	11*	·	PG9 binder conf=28*;PGV04 counter=16*;PG9 binder DR=i;PGV04 DR counter=6.4*;PG126 DR counter=8.6*;NR1D1 mod conf=10
CCc1ccc(OCC(=O)OCC(=O)c2ccc3c(c2)NC(=O)CO3)cc1	100	14	-1	16	15*	·	PG9 binder conf=24*;PGV04 counter=33*
CCOc1ccc(OCc2ccc(C(=O)N3N=C(C(F)F)CC3(O)C(F)F)o2)cc1 (stereo not drawn)	66*	-5	-2	-3	0	98
Cn1c(CSc2ccccc2)c(C#N)c2ccccc21	67*	5	0	5	-1	99
N#CCC[C@@H]1CC[C@]2(CCCN(Cc3ccc(Cl)cc3)C2)O1	·	·	·	-4	·	·
CC1CC(C)CN(C(=O)C(C)N2CCN(S(=O)(=O)c3ccc(C(F)(F)F)cc3)CC2)C1 (stereo not drawn)	96	·	1	-1	-3	·
Cc1coc2c1c(C)cc1oc(=O)c(Cc3ccccc3)c(C)c12	66*	-8	63*	5	-2	100	Granule exo CP1=-11
CCC(C)n1c(=O)c(C(=O)Nc2ccccc2S(N)(=O)=O)c(O)c2ccccc21 (stereo not drawn)	96	-4	12	54*	14*	·	PG9 binder conf=14*;PGV04 counter=23*;NR1D1 mod conf=31*
O=C(Nc1ccc(F)c(Cl)c1)C1Cc2c(-c3cccc(F)c3)ccnc2O1 (stereo not drawn)	72*	·	-3	3	-3	101
O=c1c(OC2OC(CO)C(O)C(O)C2OC2OC(CO)C(O)C(O)C2O)c(-c2ccc(O)cc2)oc2cc(O)cc(O)c12 (stereo not drawn)	104	-19	4	-15	-1	·
O=C(O)C(=Cc1ccc([N+](=O)[O-])cc1)c1ccccc1	·	·	·	-2	-2	·
Cc1ccccc1CN1C(=O)c2ccccc2Sc2ccc(C(=O)NCCN3CCOCC3)cc21	106	-3	-6	2	1	·
Cn1c(SCC(=O)NCC2CCCO2)ncc(C(=O)Nc2ccc(F)cc2)c1=O (stereo not drawn)	95	4	-1	0	0	·
Cc1cc(-n2c(SCC(=O)Nc3ccc(Br)cc3)nc3n[nH]c(C)c3c2=N)ccc1Cl	91	2	1	37*	24*	·	PG9 binder conf=21*;PGV04 counter=29*;NR1D1 mod conf=22*
Cc1cccc(-c2nnc(SCC(=O)c3ccc(F)cc3)n2C)c1	·	·	·	3	·	·
CCN(CC(=O)NCc1cccs1)C(=O)COc1cccc(C(F)(F)F)c1	92	12	-3	-6	-1	·
COc1ccc(NC(=O)C2CCCN2S(=O)(=O)c2ccc(C)cc2)cc1 (stereo not drawn)	45*	·	2	-1	-1	102
COc1ccc(S[C@]2(C(=O)N(C)C)CC(=O)N(C(=O)CCc3ccccc3)[C@@H]2c2ccc(OC)cc2)cc1	·	·	·	2	·	·
COc1cccc(NC(=O)COC(=O)CCCC2=NS(=O)(=O)c3ccccc3N2)c1	14*	0	0	1	2	102
CCCCCN(C(=O)CCC(=O)OC(C)C(=O)c1ccc(CC)cc1)c1c(N)n(CCCC)c(=O)[nH]c1=O (stereo not drawn)	95	·	3	0	0	98
COC(=O)[C@]12C[C@H](CC(=O)NCC34CC5CC(CC(C5)C3)C4)C(=O)N(Cc3ccc(Cl)cc3Cl)C1=C[C@H](C(C)C)O[C@@H]2C1CC1	·	·	·	4	·	·
O=c1cc(-c2ccccc2)[nH]n1-c1nc2ccccc2[nH]1	107	-4	-1	-2	-3	·
SMILES	ABCB6 inh 2	VLA-4 inh	Granule exo inh	NR1D1 modulator	PG9 Ab binder	ABCB6 blocker 1	others
Cn1c2ccccc2n2c(=O)cc(-c3ccccc3)c(C#N)c12	101	-7	0	44*	9.7*	·	PG9 binder conf=16*;PGV04 counter=20*;NR1D1 mod conf=21*
Cc1ccc(NC(=O)c2sc3ncn(CC(=O)N4CCOCC4)c(=O)c3c2C)c(Br)c1	99	7	-1	28*	-1	97	NR1D1 mod conf=7
CCOc1ccccc1N(C)C(=O)c1sc2ncn(CC(=O)N3CCCCC3C)c(=O)c2c1C (stereo not drawn)	172	-1	-9	5	-2	100
Cc1cc(C)c2nc(SCC(=O)Nc3cc(C)on3)c(C)cc2c1	96	4	5	11	0	·
Cc1nc(N2CCN(Cc3ccc4c(c3)OCO4)CC2)nc2c1C(=O)CC(c1ccco1)C2 (stereo not drawn)	73*	-34	-3	4	-3	198
COC(=O)[C@]12C[C@H](CC(=O)NCCCN3CCCC3=O)C(=O)N(CCC3=CCCCC3)C1=C[C@H](C1CCCC1)O[C@@H]2C	·	·	·	7	·	·
O=C(c1ccc(COc2ccccc2Cl)o1)N1N=C(C(F)F)CC1(O)C(F)F (stereo not drawn)	96	2	-1	-2	0	100
COCc1ccc(C(=O)Nc2cccc(S(=O)(=O)N(C)c3ccccc3)c2)cc1	98	14	-8	-3	0	·
N#CC1=C(N)NC(=S)C(C(N)=O)C1c1ccccc1F (stereo not drawn)	99	-2	-8	-2	-1	·
Cc1ccc(-n2c(Cc3cccs3)nnc2SCc2ccc([N+](=O)[O-])cc2)cc1	·	·	·	-1	·	·
COc1ccc(OC)c(Nc2ncnc3c2cnn3-c2ccccc2)c1	71*	9	-1	5	0	101
O=C1C(=O)N(CCCn2ccnc2)C(c2cccc(Br)c2)/C1=C(\O)c1ccc2c(c1)OCCO2 (stereo not drawn)	101	6	-1	-4	27*	·	PG9 binder conf=45*;PGV04 counter=40*;PG9 binder DR=i;PGV04 DR counter=5.4*;PG126 DR counter=8*
